According to PubChem BioAssay AID743279 (National Center for Advancing Translational Sciences (NCATS), 2014):
Screen size: about 360,000 compounds; about 17,000 (4.7%) were called active. Roughly 5% stayed inconclusive and do not appear here. For the sample, actives were picked, then their nearest neighbours and some compounds at random. Unmarked numbers belong to inactive results. Rule as the data show it: active = activity change below about -50%; inconclusive = mostly about -30% to -49%; inactive = weaker than that.

test: qHTS for Inhibitors of Inflammasome Signaling: IL-1-beta AlphaLISA Primary Screen; conditions: THP-1 LPS/ATP IL-1B secretion, 16 h; at 57.5 µM, active compounds read low
In short: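 Secreted IL-1B measured by AlphaLISA bead assay after 16 h compound exposure of THP-1 cells; compounds (final up to 57.5 uM) added 1 h before LPS (250 ng/mL) and ATP (1.25 mM) stimulation; lower signal means less secretion.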
% is scaled to controls: 0 for no effect and ±100 for the full control effect.

Structure (SMILES) | activity change
CC(=O)OCC(COC(C)=O)OC(C)=O | 12.6%
O=C(Nc1ccccc1Cl)/C(Cl)=C(\Cl)S(=O)c1ccccc1 (stereo unspecified) | -103% (active)
NC1=NC(=O)C2(COC(c3ccccc3Cl)OC2)S1 (stereo unspecified) | -5.39%
O=C(CSCc1ccc([N+](=O)[O-])cc1)Nc1cccc(C(=O)Nc2ccccc2C(=O)O)c1 | 13.4%
CC1(C(=O)NS(=O)(=O)c2ccc(C#N)cc2)CCN1C(=O)CC1CCCC1 (stereo unspecified) | 4.38%
Cc1ccc(Nc2nc(Cl)c(C=O)s2)cc1 | -13.1%
Clc1cccc(Cc2c(-c3cccc(Cl)c3)nc3ccc(Cl)cn23)c1 | 64.9%
COc1ccc(-c2[nH]nc3c2C(c2ccncc2)C(C#N)=C(N)O3)cc1 (stereo unspecified) | 0%
O=C(c1ccc2c(c1)C(=O)N(c1ccc(Cl)cc1)C2=O)N1CCN(c2ccccn2)CC1 | 15.8%
Cn1c(=O)c2c(nc(SCC(=O)Nc3ccccc3N3CCCCC3)n2C)n(C)c1=O | -57.3% (active)
COc1ccc(CNC(=O)C2CCN(S(C)(=O)=O)CC2)cc1 | 14.1%
Cc1cc(NC(=O)/C=C/C(=O)N(c2ccccc2C)C(C(=O)NC2CCCC2)c2ccc(F)cc2)no1 (stereo unspecified) | -95.1% (active)
COc1ccc(OCC(O)CN(C)C(=O)C(C)Oc2ccccc2)cc1 (stereo unspecified) | -1.85%
CS(=O)(=O)c1sc2nc(-c3ccccc3)cc(-c3ccccc3)c2c1N | -67.8% (active)
Cc1nn(-c2ccccc2)c(Cl)c1/C=N/NC(=O)c1nn(C)cc1[N+](=O)[O-] | -65.7% (active)
CCN(c1ccccc1)S(=O)(=O)c1cc(C(=O)NCc2ccccn2)ccc1C | -10.4%
O=C(Nc1ccc(C(=O)N2CCOCC2)cc1)Nc1cccc(C(F)(F)F)c1 | -10.3%
COc1ccc(CCNC(=O)c2c(C)nn(-c3ccccc3)c2Cl)cc1 | -6.31%
COC(=O)c1cccc(N2C(=O)C3C4C=CC(CC4)C3C2=O)c1 (stereo unspecified) | 15.7%
N#Cc1c(N)nc2c3c(sc(=N)c2c1N)NC(=O)CC3c1ccccc1Cl (stereo unspecified) | 36.3%
COC(=O)CNS(=O)(=O)c1ccc(OC)cc1 | -22.2%
O=c1cc(CN2CCCCCCC2)c2c(ccc3ccccc32)o1 | 25.6%
Cc1ccc(N2C(=O)C(CC(=O)Nc3cccc(F)c3)N(CCc3ccncc3)C2=O)cc1 (stereo unspecified) | -0.0392%

Structure (SMILES) | activity change
O=S1(=O)CSCS(=O)(=O)C1 | -18.2%
CC1CCN(c2nc3c(c(=O)[nH]c(=O)n3C)n2CCCc2ccccc2)CC1 | 14.1%
Cc1cccc(C)c1N1CCN(S(=O)(=O)N2CCCCC2)CC1 | -53.3% (active)
CN(Cc1ccccc1)C(=O)COC(=O)/C=C/c1ccc2c(c1)OCO2 | -60.4% (active)
CCC(=O)Nc1nc(OC)cc(OC)n1 | 5.6%
CCOc1ccc(S(=O)(=O)NCC2CCCO2)cc1 (stereo unspecified) | 6.01%
O=C(NNC(=O)c1ccc(-c2ccccc2)cc1)Nc1ccccc1 | -8.29%
Cc1cc(C)n2nc(SCC(=O)NC(=O)NCc3ccco3)nc2n1 | 34.3%
COc1cccc(CNc2nc(NCc3cccs3)nc3ccsc23)c1 | -4.63%
COc1ccc(CN2C(=O)C(CC(=O)NCc3cccc4ccccc34)CC(C(=O)N3CCOCC3)=C2C)cc1 (stereo unspecified) | -5.05%
O=C(Nc1ccc(Cl)cc1)c1csc([C@@H]2O[C@H](CO)[C@H](O)[C@H](O)[C@H]2O)n1 | 17.3%
COCCn1cnnc1SCC(=O)Nc1cccc(S(=O)(=O)N2CCCCC2)c1 | 5.3%
Cc1cc(C)c2cc(C#N)c(N3CCNCC3)nc2c1 | -29.2%
CCN(CC)CCCNC(=O)c1cc2c(=O)[nH]c3ccc(C)cc3c2s1 | -65.6% (active)
C[C@H](CO)N1C[C@H](C)[C@@H](CN(C)S(=O)(=O)c2ccc(F)cc2)OCc2cnnn2CCCC1=O | -17.7%
CN(O)C(=S)c1ccccc1 | -116% (active)
CSc1ccc(CNC(=O)C2(C)CCCN2C)cc1 (stereo unspecified) | -5.74%
C[C@@H]1CN([C@@H](C)CO)C(=O)CCCn2nncc2CO[C@H]1CN(C)Cc1ccc(C(F)(F)F)cc1 | 14.2%
Cc1noc(C)c1COC(=O)c1cc2ccccc2cc1O | -1.49%
Cc1ccc(C)c(S(=O)(=O)Nc2cc(C)on2)c1 | -7.66%
Cc1ccc(NC(=S)NC(=O)c2ccc(-c3ccccc3)cc2)c(C)c1 | -50.2% (active)
Cc1ccccc1NC(=O)Cc1nc(COC(=O)c2ccc(C(F)(F)F)cc2)cs1 | -4.36%
Clc1ccc(CN2CCN(/N=C/c3cccnc3)CC2)cc1 | 11.9%

Structure (SMILES) | activity change
CNC(=S)NNC(=O)c1oc2nc(-c3ccccc3)cc(-c3ccco3)c2c1N | -18%
Cc1cc(Cl)ccc1C(=O)C1CCCN(C(=O)c2ccc3c(c2)OCO3)C1 (stereo unspecified) | -15.9%
CCC(C)CN1C(=O)CSCC1(C)C(=O)NCc1ccccc1 (stereo unspecified) | -5.63%
CCCCCn1nnnc1-c1nc2cc3ccccc3cc2[nH]c1=O | 1.49%
Cc1cc(C)nc(SCc2ccccc2C#N)n1 | -12.7%
OC(c1ccccc1)(c1ccccc1)C1CCN(CCCOc2ccccc2)CC1 | -28.1%
COc1cc(C(=O)N2CCN(S(=O)(=O)c3ccc(C(C)C)cc3)CC2)ccc1OCC(=O)N1CCOCC1 | -21.1%
CCN(CC)CCCN=C(N)N | -17.5%
Cn1c(N)cc(=O)n(C)c1=S | 19%
COc1cc(/C=C/C(=O)N2c3ccccc3Sc3ccc(C(F)(F)F)cc32)cc(OC)c1OC | -1.9%
Cc1ccc(-c2ccc(CN3C(C)C(=O)N(Cc4cn(CCC5OCCCO5)nn4)CCS3(=O)=O)cc2)cc1 (stereo unspecified) | -2.45%
CN1CN(C)c2ccc([N+](=O)[O-])c3cccc1c23 | -18.1%
CNC(=S)N1CCN(c2ccccn2)CC1 | -3.93%
COc1ccc(C(=O)/C=C/c2ccc(OC3CSC3)cc2)cc1 | -99.6% (active)
N#C/C(=C\C1=C(N2CCOCC2)C(=C\c2ccccc2)/CC1)C(=O)Nc1ccccc1F | 5.35%
CSCCC(NC(=O)c1ccccc1)C(=O)N1CCN(Cc2ccc(Cl)cc2)CC1 (stereo unspecified) | -78.1% (active)
CCN1CCCC1CNC(=O)c1ccc2c(c1)NC(=O)/C(=C\c1ccccc1F)S2 (stereo unspecified) | -14.5%
COc1ccc(C(=O)COC(=O)c2ccc3ccccc3n2)cc1 | 3.46%
COc1ccc(-c2nn(-c3ccccc3)cc2/C=C\C(=O)N2CCOCC2)cc1[N+](=O)[O-] | -9.66%
CC1CCCC(C)N1C(=O)COC(=O)c1ccccc1C(=O)c1ccccc1 (stereo unspecified) | -9.64%
O=C(NNc1c2ccccc2nc2ccccc12)c1cc2ccccc2cc1O | -60.2% (active)
Cc1ccc(Cc2c(-c3ccc(C)cc3)nc3c4ccccc4ccn23)cc1 | 27.7%
Cc1cc(-c2n[nH]c(=S)n2/N=C/C(Br)=C/c2ccccc2)n[nH]1 | -103% (active)

Structure (SMILES) | activity change
COc1ccc(-n2nc3c(N4CCC(C(=O)NCc5ccccc5)CC4)nnc(C)c3c2C)cc1 | -9.21%
Cc1ccccc1C#CC1=CC(=O)CC(C)(C)C1 | -52.1% (active)
CC1(c2ccccc2)CC(C)(C)N(C(=O)c2cc([N+](=O)[O-])cc([N+](=O)[O-])c2)c2ccccc21 (stereo unspecified) | 5.37%
Oc1cccc(C2c3[nH]c4ccccc4c3CCN2Cc2cnn(-c3ccccc3)c2)c1 (stereo unspecified) | -64% (active)
CC(C)C(NC(=O)c1c(F)cccc1F)C(=O)NCc1ccncc1 (stereo unspecified) | 4.1%
CC1(C(=O)NS(=O)(=O)c2cccc(F)c2)CCN1C(=O)c1cccc2ccccc12 (stereo unspecified) | 21.3%
CCOc1ccccc1-c1cc(C(=O)N2CCOCC2)c2ccccc2n1 | -12%
C#CCN(C[C@H]1[C@H](OC(=O)NC2CCCC2)[C@H](OC(=O)NC2CCCC2)C[C@H]2C(=O)N(c3ccccc3)C(=O)[C@@H]12)S(=O)(=O)c1ccc(C)cc1 | -9.89%
O=C(CN1CCCCCC1)NCCN1C(=O)S/C(=C\c2ccccc2Cl)C1=O | -15.4%
CC1(C)COC(c2cccn2Cc2ccccc2Cl)=N1 | 1.85%
CCc1cccc(CC)c1N1C(=O)CC(Sc2ccccc2N)C1=O (stereo unspecified) | 17.8%
O=C(O)CC1=C(Nc2ccccc2)C(=O)N(c2ccccc2)C1c1ccc(Cl)cc1 (stereo unspecified) | 0%
COc1ccccc1/C=N\Nc1cc(C)nc(-n2nc(C)cc2C)n1 | -99% (active)
COC(=O)C[C@H]1C[C@@H]2c3cc(NC(=O)Nc4ccccc4)ccc3O[C@@H]2[C@@H](CO)O1 | 9.89%
CC(C)N(C(=O)CSc1nc(COc2ccccc2)nc2ccccc12)C(C)C | -71.7% (active)
CCN1CCCC1Cn1cnc2c([nH]c3cc(OC)ccc32)c1=O (stereo unspecified) | -21.8%
Cc1c(Cl)cccc1NC(=S)NCC(O)c1ccccc1 (stereo unspecified) | -6.92%
O=C(NC1=CC(=O)c2ccccc2C1=O)c1ccccc1 | -96.1% (active)
COC(=O)c1ccc2nc(-c3ccc(Cl)cc3)c(Cc3cccc(F)c3)n2c1 | 58.6%
O=C(CCCN1C(=O)C(c2ccccc2)Oc2cccnc21)Nc1ccccc1Br (stereo unspecified) | -9.67%
COc1ccc(NC(=O)c2ccco2)cc1NC(=O)c1ccc(C#N)cc1F | 52.7%
CCOc1ccc(-c2ccc(SCC(=O)N3CCOCC3)nn2)cc1 | 71%
